This note sets out measurements from PubChem BioAssay (EPA / NIEHS).

Calls of active or inactive are those of the source. Rule for the calls: active = hit-call score of the fitted dose curve at least 0.9, where 1 is the maximum; inactive = score below 0.9.

Usually AC50 stands for the concentration at which the activity in the assay is half-maximal.

Read-out in the experiment: Fatty Acid-Binding Protein 1 (FABP1), FABP1 (gene 2168)
Briefly: LTEA_HepaRG_FABP1: Life Technologies and Expression Analysis (LTEA) Assay for Fatty Acid-Binding Protein 1 (FABP1) using HepaRG (AID 2283494). The conditions noted are these: mRNA level, 48 h; actives raise or lower the signal. The procedure:
LTEA_HepaRG is a cell based, multiplexed-readout assay that uses HepaRG, a human liver cell line, with measurements taken at 48 hours after chemical dosing on a 96-well plate.LTEA_HepaRG_FABP1 is one of 102 assay component(s) measured in the LTEA HepaRG cell culture assay. It is a marker of Steatosis.Data from the assay component LTEA_HepaRG_FABP1 was analyzed into 1 endpoint. This assay endpoint, LTEA_HepaRG_FABP1, was analyzed with bidirectional fitting relative to DMSO as the negative control and baseline of activity. Using a type of inducible reporter, measures of mRNA induction for gain or loss-of-signal activity can be used to understand regulation of transcription factor activity. To generalize the intended target to other relatable targets, this assay endpoint is annotated to the transporter intended target family, where the subfamily is fatty acid carrier protein.
A total of 1060 chemcials from the ToxCast library were tested in eight-point concentration-response experiments. Cell culture and cytotoxicity assays were conducted at Thermo Fisher Scientific's Custom Services facility (Madison, WI). A single lot of human HepaRG cells (Thermo Fisher Scientific, Frederick, MD) was used for the cell culture experiments. 96-well format collagen type I coated plates of human HepaRG cells were prepared using established methods. Briefly, cryopreserved HepaRG cells were thawed, plated at a density of approximately 100,000 cells/well in HepaRG Thaw, Plate, and General Purpose media (HPRG770, Thermo Fisher Scientific), and incubated for 48 hours. 0.5% DMSO was selected as vehicle control to balance the requisite need of DMSO in HepaRG cultures to maintain differentiation (for example, baseline metabolism, proportions of hepatocytes vs. cholangiocytes), while enabling further hepatic receptor pathway activation (for example, PXR and CAR) in response to chemical exposure. 48 hours after plating, the culture medium was replaced with HepaRG Serum-Free Incudtion Media. Cells were exposed to each test chemical in duplicate and maintained in CO2 incubators for another 48 hours. Chemical plates were thawed to room temperature and 200x concentrations of treatment groups were prepared. 8-point conentration-reponse curves were made with the highest exposure at 100 uM, followed by half-log dilutions, all in 0.5% DMSO. Each test plate contained variouse controls, induction positive controls (1mM phenobarbital), cytotoxicity positive controls ([…] aflatoxin B1), vehicle controls (0.5% DMSO), and total lysis controls (0.5% DMSO). Cell morphology images were taken using an Essen IncuCyte FLR automated microscope, with six 96-well plates imaged in about 24 minutes. Images were captured and exported and JPEG files. Spent culture media was transfered to black-well plates for the LDH assay, and remaining media was sorted at -80 C for later use. Cells were treated with RLT buffer and frozen until shipped for gene expression analysis. Total RNA was isolated from the cell suspension in 75 uL of Buffer RLT (Qiagen, Germantown, MD 20874) by Quintiles/Expression Analysis (Durham, NC) using a custom isolation procedure. Total RNA from each plate well was transferred to a preamplification plate. Fluidigm's 96.96 Dynamic ArrayTM (Fluidigm, Amsterdam, the Netherlands) technology was used for gene expression analyses by quantitative reverse transcription polymerase chain reaction (qRT-PCR, performed by Quintiles/Expression Analysis, Durham, NC)89. Standard TaqManTM Assays (Applied Biosystems/ThermoFisher Scientific, Foster City, CA) were used to assess the expression of 93 genes selected based on their selectivity and sensitivity to important hepatic receptors known to be modulated by environmental chemicals; importance in human hepatocyte functionality; and hepatotoxicity. […]
On to `CCC(=O)Nc1ccc(Cl)c(Cl)c1`, for which the AC50 is 9.92 µM (active). Take `CSC1=N[C@@](C)(c2ccccc2)C(=O)N1Nc1ccccc1`: the AC50 was 53.8 µM (active).

As for `S=C1NCCN1`, the molecule was classed as inactive. For `O=C(O)c1cc(Oc2ccc(C(F)(F)F)cc2Cl)ccc1[N+](=O)[O-]`, the AC50 is 20.3 µM (active). Take `CNC(=O)ON=C(C)SC`: the call was inactive. In the case of `COP(=O)(OC)SCn1c(=O)oc2cc(Cl)cnc21`, the outcome was inactive. Still for that read-out and setting: to `CCc1cccc(CC)c1N(COC)C(=O)CCl` belongs “inactive”. On the same count and under the same terms, to `CON=C(C(=O)OC)c1ccccc1CON=C(C)c1cccc(C(F)(F)F)c1` belongs “inactive”; to `CCOP(=S)(OCC)Oc1cc(C)nc(C(C)C)n1`, “inactive”; to `CCCSP(=O)(OCC)Oc1ccc(Br)cc1Cl` (stereo not given), “inactive”.

As for `CCCCN(CC)c1c([N+](=O)[O-])cc(C(F)(F)F)cc1[N+](=O)[O-]`, the outcome was inactive.

Consider `Cc1cc(C2CC2)nc(Nc2ccccc2)n1`, for which the call was inactive. As to `CCCCSP(=O)(SCCCC)SCCCC`, the AC50 was 92.5 µM (active).

Regarding `CCNc1nc(Cl)nc(NC(C)(C)C#N)n1`, the outcome was inactive. Same read-out and setting: to `COP(=O)(OC)OC(Br)C(Cl)(Cl)Br` (stereo not given) belongs “inactive”. Same read-out and setting: then `CNC(=O)Oc1cccc2c1OC(C)(C)O2`, with “inactive”.

`CN(C)C(=O)Nc1cccc(C(F)(F)F)c1`: the result was inactive. The same measure, in the same setting: to `COP(=O)(NC(C)=O)SC` (stereo not given) belongs “inactive”. Regarding `CCCOCC(=Nc1ccc(Cl)cc1C(F)(F)F)n1ccnc1`, the AC50 is 14.6 µM (active). The same measure, in the same setting: to `CSc1nc(NC(C)C)nc(NC(C)C)n1` belongs 44.1 µM (active); to `CCCSP(=O)(OCC)SCCC`, 15.5 µM (active).

For the molecule `CN(C)[C@@H]1C(=O)C(C(N)=O)=C(O)[C@@]2(O)C(=O)C3=C(O)c4c(O)cccc4[C@@](C)(O)[C@H]3[C@H](O)[C@@H]12`, the call was inactive. The same measure, in the same setting: to `CCOP(=S)(OCC)Oc1ccc([N+](=O)[O-])cc1` belongs “inactive”; to `COc1ccc(C(=CC(=O)N2CCOCC2)c2ccc(Cl)cc2)cc1OC`, “inactive”; to `CC(Oc1cccc(Cl)c1)C(=O)O` (stereo not given), “inactive”.

With `Nc1nc(N)nc(NC2CC2)n1`, the result was inactive. Same read-out and setting: then `CSc1nnc(C(C)(C)C)c(=O)n1N`, with “inactive”; and `CCOC(=O)CC(SP(=O)(OC)OC)C(=O)OCC` (stereo not given), with “inactive”.

As for `CC(=NC#N)N(C)Cc1ccc(Cl)nc1`, the molecule was classed as inactive. As for `CCOP(=O)(NC(C)C)Oc1ccc(SC)c(C)c1` (stereo not given), the half-maximal activity concentration (AC50) is 23.8 µM (active).

For `CN(C)NC(=O)CCC(=O)O`, the call was inactive. On the same count and under the same terms, then `CC1(C(=O)Nc2ccc(O)c(Cl)c2Cl)CCCCC1`, with “inactive”; and `CC(C)N(C(=O)SCC(Cl)=C(Cl)Cl)C(C)C`, with “inactive”. On the same count and under the same terms, then `CCCOc1nn(C(=O)NS(=O)(=O)c2ccccc2C(=O)OC)c(=O)n1C`, with “inactive”.

As for `C#CCC1=C(C)C(OC(=O)C2C(C=C(C)C)C2(C)C)CC1=O` (stereo not given), the concentration at half-maximal activity (AC50) was 49.8 µM (active).

Turning to `CCC(CC)Nc1c([N+](=O)[O-])cc(C)c(C)c1[N+](=O)[O-]`, the half-maximal activity concentration (AC50) was 50 µM (active). Take `CN1COCN(Cc2cnc(Cl)s2)C1=N[N+](=O)[O-]`: the result was inactive.

On to `CC[C@H](C)[C@H]1O[C@]2(C=C[C@@H]1C)C[C@@H]1C[C@@H](C/C=C(\C)[C@@H](O[C@H]3C[C@H](OC)[C@@H](O[C@H]4C[C@H](OC)[C@@H](NC)[C@H](C)O4)[C@H](C)O3)[C@@H](C)/C=C/C=C3\CO[C@@H]4[C@H](O)C(C)=C[C@@H](C(=O)O1)[C@]34O)O2`, for which the half-maximal activity concentration (AC50) was 14.6 µM (active). With `CC(C)[C@H](C(=O)O[C@H](C#N)c1cccc(Oc2ccccc2)c1)c1ccc(Cl)cc1`, the outcome was inactive.

In the case of `CCOP(=S)(OCC)OC(Cl)C(Cl)(Cl)Cl` (stereo not given), the molecule was classed as inactive.
